# Inconclusive results are not listed. The source made the active and inactive calls. Unless noted, the call rests on the fitted dose curve; in most records, active means well fitted curve in the direction sought with a large enough effect; inconclusive means small, poorly fitted or top-dose-only effect, or another doubt; inactive means no such curve, though single readings can be large; an effect the other way counts as inactive or inconclusive.
# Experiments:
# [1] = target: Estrogen receptor (Homo sapiens) (UniProt P03372); experiment: qHTS assay for small molecule antagonists of estrogen receptor alpha signaling (AID 588513; active means well fitted curve in the direction sought with a large enough effect in the signal ratio, with a control signal flat, not every such curve was filed as active; the % refers to the signal ratio; further: on the % scale 0 is the no-effect control and ±100 the full control effect)
# Estrogen receptor (Homo sapiens), sequence (P03372 whole entry, looked up): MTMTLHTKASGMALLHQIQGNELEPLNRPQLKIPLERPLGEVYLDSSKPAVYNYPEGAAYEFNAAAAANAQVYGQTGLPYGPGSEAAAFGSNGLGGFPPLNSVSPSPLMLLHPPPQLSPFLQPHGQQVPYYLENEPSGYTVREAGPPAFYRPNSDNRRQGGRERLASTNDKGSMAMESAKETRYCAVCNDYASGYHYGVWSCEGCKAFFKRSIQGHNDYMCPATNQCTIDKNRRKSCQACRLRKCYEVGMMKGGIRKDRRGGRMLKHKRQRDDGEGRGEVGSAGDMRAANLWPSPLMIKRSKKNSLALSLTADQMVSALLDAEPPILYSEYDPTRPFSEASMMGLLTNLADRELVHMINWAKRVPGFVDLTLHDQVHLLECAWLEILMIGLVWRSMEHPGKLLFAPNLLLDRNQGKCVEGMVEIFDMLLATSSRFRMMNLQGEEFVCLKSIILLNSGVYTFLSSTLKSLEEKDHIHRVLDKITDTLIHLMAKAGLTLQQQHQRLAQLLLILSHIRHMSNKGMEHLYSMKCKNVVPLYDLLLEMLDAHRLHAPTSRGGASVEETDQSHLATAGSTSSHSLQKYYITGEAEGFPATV
# Procedure, shortened: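 Beta-lactamase reporter, antagonist mode, HEK 293 GripTite cells; 0.5nM E2 stimulus, 18 h, 37 C; CCF4 dye 2 h RT; fluorescence. IC50 and efficacy from Hill fits, normalized to E2 and DMSO.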
# [2] = target: Estrogen receptor (Homo sapiens) (UniProt P03372); experiment: qHTS assay for small molecule agonists of estrogen receptor alpha signaling (AID 588514; calls by dose curve; further: nearly all actives have a fitted effect of over 70% in size; further: potency means the concentration at half of the fitted maximal effect;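 on activation: 0% = vehicle only and 100% = reference agonist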)
# Procedure, shortened: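 Cells were plated at 5000/well, incubated 4 hrs at 37 C, dosed with compound titration series, incubated 18 hrs at 37 C, loaded with CCF4 dye for 2 hrs at RT, then fluorescence was read.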
# [3] = target: Glucocorticoid receptor (Homo sapiens) (UniProt P04150); experiment: qHTS assay for small molecule agonists of glucocorticoid receptor signaling (AID 588532; active means well fitted curve in the direction sought with a large enough effect in the signal ratio, with a control signal flat; the % refers to the signal ratio;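 further: 100% = dexamethasone at 0.1 µM and 0% = DMSO only wells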); settings: HeLa MMTV-bla, beta-lactamase ratio, agonist, 18 h; stronger effect = higher value; percent of dexamethasone control, DMSO zero
# Glucocorticoid receptor (Homo sapiens), sequence (P04150 whole entry, looked up): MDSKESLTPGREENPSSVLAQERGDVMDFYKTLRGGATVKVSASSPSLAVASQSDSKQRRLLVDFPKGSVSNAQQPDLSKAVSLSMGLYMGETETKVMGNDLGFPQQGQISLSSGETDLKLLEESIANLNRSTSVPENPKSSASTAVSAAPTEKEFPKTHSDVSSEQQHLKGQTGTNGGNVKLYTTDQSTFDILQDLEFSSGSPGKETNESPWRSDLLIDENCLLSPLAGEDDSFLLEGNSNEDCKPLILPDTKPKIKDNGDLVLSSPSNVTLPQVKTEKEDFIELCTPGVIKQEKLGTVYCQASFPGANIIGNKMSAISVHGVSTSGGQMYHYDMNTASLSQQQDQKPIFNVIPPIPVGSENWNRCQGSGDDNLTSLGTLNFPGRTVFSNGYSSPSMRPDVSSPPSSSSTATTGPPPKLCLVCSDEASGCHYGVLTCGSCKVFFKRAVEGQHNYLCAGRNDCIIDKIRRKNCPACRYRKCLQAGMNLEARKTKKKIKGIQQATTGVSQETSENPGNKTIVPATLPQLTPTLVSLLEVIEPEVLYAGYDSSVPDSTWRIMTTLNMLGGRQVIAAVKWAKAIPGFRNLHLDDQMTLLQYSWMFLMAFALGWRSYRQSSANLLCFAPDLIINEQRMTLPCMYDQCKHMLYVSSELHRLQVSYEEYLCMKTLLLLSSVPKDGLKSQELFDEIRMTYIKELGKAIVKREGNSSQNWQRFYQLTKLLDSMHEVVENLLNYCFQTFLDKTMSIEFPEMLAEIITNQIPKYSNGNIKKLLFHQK
# Procedure, shortened: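 Agonist-mode qHTS: GRE-driven beta-lactamase in HeLa cells exposed 18 h to titrated compounds (up to 92 uM), then CCF4 ratio read after 2 h at RT; Hill-fitted EC50, efficacy relative to 0.1 uM dexamethasone.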
# [4] = qHTS assay for small molecule antagonists of peroxisome proliferator-activated receptor delta signaling (AID 588535); settings: HEK293T PPARd-UAS-bla, beta-lactamase FRET ratio, 18 h; 460 nm channel;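 further: cells co-treated with a PPAR-delta agonist as stimulator during compound exposure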
# Procedure, shortened: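 HEK293T PPAR-delta-UAS-bla cells, 4000/well, 2% charcoal/dextran FBS; 5 h 37 C; cpd titration; 18 h 37 C; CCF4 2 h RT; FI 460/530 nm; Hill fit → IC50, efficacy.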
# [5] = target: Peroxisome proliferator-activated receptor gamma (Homo sapiens) (UniProt P37231); experiment: qHTS assay for small molecule agonists of peroxisome proliferator-activated receptor gamma signaling (AID 588536; active means well fitted curve in the direction sought with a large enough effect in the signal ratio, with a control signal flat, not every such curve was filed as active; the % refers to the signal ratio;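 further: 0% = DMSO basal wells and 100% = rosiglitazone at 2 µM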)
# Peroxisome proliferator-activated receptor gamma (Homo sapiens), sequence (P37231 whole entry, looked up): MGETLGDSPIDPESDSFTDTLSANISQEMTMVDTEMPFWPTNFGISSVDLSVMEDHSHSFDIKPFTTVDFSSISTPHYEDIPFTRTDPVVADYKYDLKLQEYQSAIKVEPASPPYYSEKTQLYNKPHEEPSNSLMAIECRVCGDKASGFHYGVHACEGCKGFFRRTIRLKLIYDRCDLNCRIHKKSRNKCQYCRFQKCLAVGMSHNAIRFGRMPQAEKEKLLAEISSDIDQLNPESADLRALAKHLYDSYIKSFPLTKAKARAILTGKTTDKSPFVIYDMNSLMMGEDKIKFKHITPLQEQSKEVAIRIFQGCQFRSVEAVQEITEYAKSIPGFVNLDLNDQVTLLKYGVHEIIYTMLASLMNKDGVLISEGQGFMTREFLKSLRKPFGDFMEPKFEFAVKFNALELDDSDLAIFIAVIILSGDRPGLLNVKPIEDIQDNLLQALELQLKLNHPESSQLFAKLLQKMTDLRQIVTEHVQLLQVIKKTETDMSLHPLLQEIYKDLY
# Procedure, shortened: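 Test agents, titrated, stimulated HEK293 UAS-bla cells overnight (16 h, 37 C). Substrate CCF4 was then added for two hours at room temperature before fluorescence reading.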
# [6] = target: Vitamin D3 receptor (Homo sapiens) (UniProt P11473); experiment: qHTS assay for small molecule antagonists of vitamin D receptor signaling (AID 588541; calls by dose curve;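 further: receptor activated by calcitriol during compound treatment; series mostly up to about 77 µM; on the % scale 0 is the no-effect control and ±100 the full control effect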)
# Vitamin D3 receptor (Homo sapiens), sequence (P11473 whole entry, looked up): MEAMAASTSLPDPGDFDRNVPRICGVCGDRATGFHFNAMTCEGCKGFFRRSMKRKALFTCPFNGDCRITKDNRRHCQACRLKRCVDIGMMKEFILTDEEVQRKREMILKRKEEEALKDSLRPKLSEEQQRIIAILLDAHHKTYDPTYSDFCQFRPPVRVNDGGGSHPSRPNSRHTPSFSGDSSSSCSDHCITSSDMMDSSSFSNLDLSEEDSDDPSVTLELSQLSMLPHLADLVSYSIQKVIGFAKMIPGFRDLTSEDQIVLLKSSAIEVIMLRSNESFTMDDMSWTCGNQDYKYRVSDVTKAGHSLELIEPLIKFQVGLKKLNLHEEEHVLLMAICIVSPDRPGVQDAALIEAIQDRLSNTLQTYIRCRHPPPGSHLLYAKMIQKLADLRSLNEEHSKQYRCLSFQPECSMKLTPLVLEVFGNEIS
# Procedure, shortened: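 Antagonist-mode beta-lactamase reporter assay: HEK293T VDR-UAS-bla cells were exposed to titrated compound alongside 1-alpha,25-dihydroxyvitamin D3 at 3 nM final for 16 h. Values were normalized to the 50 nM agonist control and DMSO basal, with IC50 and efficacy from Hill equation fits.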
# [7] = qHTS assay for small molecule agonists of retinoid X receptor alpha signaling (AID 588544; calls by dose curve;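 on activation: 0% = DMSO basal wells and 100% = reference agonist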); settings: HEK293T RXRa-UAS-bla, beta-lactamase reporter, 18 h; 530 nm emission
# [8] = target: Retinoic acid receptor RXR-alpha (Homo sapiens) (UniProt P19793); experiment: as above
# Retinoic acid receptor RXR-alpha (Homo sapiens), sequence (P19793 whole entry, looked up): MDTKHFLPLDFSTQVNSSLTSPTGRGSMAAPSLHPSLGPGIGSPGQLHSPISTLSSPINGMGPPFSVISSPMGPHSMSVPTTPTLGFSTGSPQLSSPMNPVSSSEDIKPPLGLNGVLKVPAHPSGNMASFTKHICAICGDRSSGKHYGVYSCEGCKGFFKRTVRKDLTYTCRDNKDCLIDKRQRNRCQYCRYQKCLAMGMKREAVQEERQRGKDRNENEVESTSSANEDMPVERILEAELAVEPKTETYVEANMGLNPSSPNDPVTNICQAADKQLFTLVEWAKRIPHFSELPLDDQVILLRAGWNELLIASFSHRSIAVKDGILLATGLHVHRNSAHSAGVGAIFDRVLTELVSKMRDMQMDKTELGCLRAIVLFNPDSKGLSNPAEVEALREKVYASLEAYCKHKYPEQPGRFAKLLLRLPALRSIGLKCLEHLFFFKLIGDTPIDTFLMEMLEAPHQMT
# [9] = target: Thyroid hormone receptor beta (Homo sapiens) (UniProt P10828); experiment: qHTS assay for small molecule agonists of thyroid hormone receptor beta signaling (AID 588545; calls by dose curve;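 further: 0% = DMSO only and 100% = 10 nM T3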)
# Thyroid hormone receptor beta (Homo sapiens), sequence (P10828 whole entry, looked up): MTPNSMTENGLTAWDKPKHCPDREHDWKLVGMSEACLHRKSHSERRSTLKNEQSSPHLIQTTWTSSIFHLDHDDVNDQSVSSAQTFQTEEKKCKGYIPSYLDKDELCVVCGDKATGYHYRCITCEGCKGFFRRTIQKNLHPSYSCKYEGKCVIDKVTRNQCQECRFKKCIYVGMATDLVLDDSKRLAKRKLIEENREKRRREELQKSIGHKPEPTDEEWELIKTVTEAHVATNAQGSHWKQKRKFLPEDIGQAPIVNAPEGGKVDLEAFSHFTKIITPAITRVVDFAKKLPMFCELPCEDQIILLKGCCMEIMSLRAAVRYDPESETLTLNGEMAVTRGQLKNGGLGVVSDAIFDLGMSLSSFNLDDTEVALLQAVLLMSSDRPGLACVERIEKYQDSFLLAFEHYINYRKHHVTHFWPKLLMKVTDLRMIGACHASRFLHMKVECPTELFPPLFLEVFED
# Procedure, shortened: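 TR-UAS-bla GripTite HEK 293 cells (2500/well, medium with 2% charcoal/dextran FBS) were treated in agonist mode for 18 h at 37 C, titrated. Beta-lactamase was read by CCF4 ratio after 2 h; normalized to 10 nM T3 (100%) and DMSO, Hill-fitted for EC50 and efficacy.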
# [10] = qHTS assay for small molecule antagonists of retinoid X receptor alpha signaling (AID 588546; active means well fitted inhibition curve with a large enough effect in the signal ratio, with a control signal flat, not every such curve was filed as active; the % refers to the signal ratio;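 further: cells stimulated with 9-cis-retinoic acid as agonist; on the % scale 0 is the no-effect control and ±100 the full control effect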); settings: HEK293T RXRa-UAS-bla, beta-lactamase ratio, antagonist mode; measured here: W530 green channel, cytotoxicity proxy
# Procedure, shortened: (§1)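 Beta-lactamase reporter inhibition, read as CCF4 fluorescence ratio (ex 405, em 460/530 nm) after 2 h at RT. HEK293T UAS-bla cells, 2500/well, were stimulated with 9-cis-RA at 500 or 100 nM final alongside test compound for 18 h at 37 C.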
# [11] = target: Retinoic acid receptor RXR-alpha (Homo sapiens) (UniProt P19793); experiment: as above; settings: HEK293T RXRa-UAS-bla, beta-lactamase ratio, antagonist mode
# Procedure, shortened: as §1
# [12] = target: Thyroid hormone receptor beta (Homo sapiens) (UniProt P10828); experiment: qHTS assay for small molecule antagonists of thyroid hormone receptor beta signaling (AID 588547; active means well fitted inhibition curve with a large enough effect in the signal ratio, with a control signal flat, not every such curve was filed as active; the % refers to the signal ratio;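 further: cells stimulated with 0.4 nM T3 agonist during compound exposure; series mostly up to about 77 µM; on the % scale 0 is the no-effect control and ±100 the full control effect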); settings: TR-UAS-bla HEK293, beta-lactamase ratio, antagonist mode, 18 h
# Procedure, shortened: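 Inhibition of T3-driven (0.4nM final) beta-lactamase reporter activity was measured over 0.59 nM to 92 uM compound after 18 h at 37 C. The cells were GripTite HEK293 TR-UAS-bla in charcoal/dextran-stripped serum, with CCF4 ratio read-out and IC50 from Hill fits.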
# [13] = qHTS assay for small molecule activators of the nuclear factor-kappa B (NF-kB) signaling pathway (AID 651749; active means well fitted activation curve with a large enough effect in the signal ratio; the % refers to the signal ratio; further: series mostly up to about 77 µM; % of control where 0% means no effect); settings: NF-kB-bla ME-180 cells, beta-lactamase FRET ratio, 16 h; activation: stronger effect = higher value
# Procedure, shortened: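 Readout: beta-lactamase reporter driven by an NF-kB response element, detected fluorescently as loss of FRET. Cells were the ME-180 line, treated 16 hr at 37C with pin-transferred compound.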
# [14] = qHTS assay for environmental chemicals that activate the Aryl hydrocarbon Receptor (AhR) signaling pathway (AID 651777); settings: 1A2-DRE human hepatoma cells, luciferase, 24 h; activation: stronger effect = higher value; further: % of control where 0% means no effect; nearly all actives have a fitted effect of over 15% in size
# Procedure, shortened: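 Human hepatoma 1A2-DRE cells stably carrying a DRE/CYP1A2 promoter–luciferase reporter, 1,200 cells/well, exposed to compound 24 hr at 37 C. Luciferase read by One-Glo luminescence after 30 min at room temperature; increased signal marks AhR activation.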
# [15] = target: Peroxisome proliferator-activated receptor alpha (Homo sapiens) (UniProt Q07869); experiment: qHTS assay for small molecule agonists of the peroxisome proliferator-activated receptor alpha (PPARalpha) signaling pathway (AID 651778); settings: PathHunter PPARalpha complementation, chemiluminescence, 6 h; max response: stronger effect = higher value; further: % of control where 0% means no effect
# Peroxisome proliferator-activated receptor alpha (Homo sapiens), sequence (Q07869 whole entry, looked up): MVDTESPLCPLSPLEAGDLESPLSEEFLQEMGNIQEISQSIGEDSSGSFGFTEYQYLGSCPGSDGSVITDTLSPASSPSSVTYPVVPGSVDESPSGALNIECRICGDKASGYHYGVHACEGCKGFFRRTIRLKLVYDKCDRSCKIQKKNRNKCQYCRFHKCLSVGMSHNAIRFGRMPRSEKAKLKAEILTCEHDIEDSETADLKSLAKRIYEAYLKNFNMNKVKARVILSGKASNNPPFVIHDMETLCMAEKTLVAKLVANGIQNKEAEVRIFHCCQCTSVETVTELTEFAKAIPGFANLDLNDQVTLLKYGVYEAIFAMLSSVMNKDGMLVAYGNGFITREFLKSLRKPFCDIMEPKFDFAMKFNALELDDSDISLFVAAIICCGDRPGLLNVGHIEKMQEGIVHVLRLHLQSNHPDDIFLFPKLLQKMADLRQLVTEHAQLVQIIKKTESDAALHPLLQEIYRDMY
# Procedure, shortened: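 Chemiluminescence from complemented enzyme reported PPARalpha activation in cells after 6 hr of compound treatment at 37 C. The detection reagent was incubated for 60 min at room temperature, and compounds were scored as agonists.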
# [16] = qHTS assay for small molecule agonists of the antioxidant response element (ARE) signaling pathway measured by Nrf2-dependant transcriptional activity - cell viability counter screen (AID 720653; active means well fitted curve in the direction sought with a large enough effect in the repeat runs; an effect the other way counts as inactive or inconclusive; further: on the % scale 0 is the no-effect control and ±100 the full control effect); settings: ARE-bla HepG2 viability, CellTiter-Glo ATP luminescence, 16 h; max response: stronger effect = lower value
# Procedure, shortened: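 Cytotoxicity counter screen: intracellular ATP quantified by CellTiter-Glo luminescence in the same ARE-bla HepG2 plates, after 16 h compound exposure and a 2 h beta-lactamase substrate step.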
# [17] = qHTS assay for cell viability of HEK293 cells (AID 743288); settings: ATP luminescence (CellTiter-Glo), 18 h; max response: stronger effect = lower value; further: on the % scale 0 is the no-effect control and ±100 the full control effect; nearly all actives have a fitted effect of over 50% in size
# Procedure, shortened: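 Environmental chemicals tested in qHTS format against parental HEK293 cells; 18 h treatment, 37 C; read-out ATP luminescence (CellTiter-Glo), 30 min RT development.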
# [18] = qHTS assay for cell viability of the p53RE-bla HCT-116 cell line (AID 743292); further: on the % scale 0 is the no-effect control and ±100 the full control effect; nearly all actives have a fitted effect of over 55% in size
# Procedure, shortened: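 CellSensor p53RE-bla HCT-116 cells (4,000/well) pre-incubated 5 h at 37 C, then exposed to compounds in DMSO for 16 h at 37 C. Viability read as ATP content by CellTiter-Glo luminescence after 30 min at room temperature.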
# [19] = target: Nuclear receptor subfamily 1 group I member 2 (Rattus norvegicus) (UniProt Q9R1A7); experiment: qHTS assay for small molecule activators of the rat pregnane X receptor (rPXR) signaling pathway (AID 651751; call rule not given here; further: 0% is about no effect); settings: rPXR reporter cells, luciferase (One-Glo), 24 h
# Nuclear receptor subfamily 1 group I member 2 (Rattus norvegicus), sequence (Q9R1A7 whole entry, looked up): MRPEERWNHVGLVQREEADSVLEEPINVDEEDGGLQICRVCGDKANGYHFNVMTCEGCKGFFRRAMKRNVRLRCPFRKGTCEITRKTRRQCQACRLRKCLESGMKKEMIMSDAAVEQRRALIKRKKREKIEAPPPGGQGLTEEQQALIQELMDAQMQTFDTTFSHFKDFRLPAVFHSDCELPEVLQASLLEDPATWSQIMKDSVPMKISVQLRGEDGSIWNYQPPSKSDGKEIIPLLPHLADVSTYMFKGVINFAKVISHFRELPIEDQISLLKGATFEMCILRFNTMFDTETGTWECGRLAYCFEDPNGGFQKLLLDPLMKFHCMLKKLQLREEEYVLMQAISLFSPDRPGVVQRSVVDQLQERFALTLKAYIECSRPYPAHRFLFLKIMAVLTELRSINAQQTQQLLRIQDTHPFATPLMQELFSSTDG
# [20] = qHTS assay for small molecule activators of the human pregnane X receptor (PXR) signaling pathway (AID 720659; call rule not given here; further: 0% is about no effect)
SMILES,Potency [1],Potency [2],activation [3],max response [4] [%],outcome [5],Potency [6],max response [7] [%],Potency [8],Potency [9],max response [10] [%],max response [11],activity change % (negative = inhibition) [12],activation [13],activation [14],max response [15],max response [16],max response [17],Potency [18],max response [19],outcome [20]
C/C(=C\C(C)CC(C)CC(C)C)C1CC(=O)OC1=O (stereo unspecified),inactive,inactive,-4.02% (inactive),29.8,inactive,inactive,7.08,inactive,inactive,-6.65,4.94% (inactive),0.311% (inactive),-0.74% (inactive),1.33% (inactive),-0.902% (inactive),-17.9% (inactive),-7.26% (inactive),inactive,3.67% (inactive),inactive
CC/C=C\CCOC(=O)c1ccccc1O,inactive,25.1 µM (active),-3.47% (inactive),-19.1,inactive,inactive,-9.64,inactive,inactive,-7.38,0.792% (inactive),0.0454% (inactive),-0.397% (inactive),1.45% (inactive),0.589% (inactive),6.72% (inactive),0.746% (inactive),inactive,5.21% (inactive),inactive
CC(C)(C)C1CCC(O)CC1 (stereo unspecified),inactive,inactive,-9.45% (inactive),-7.35,inactive,inactive,,,inactive,-0.1,3.31% (inactive),-2.02% (inactive),0.471% (inactive),,,2.04% (inactive),1.92% (inactive),inactive,1.71% (inactive),inactive
Cc1cc(C)c(N)c(Cl)c1,inactive,inactive,5.1% (inactive),24.2,inactive,inactive,-1.71,inactive,inactive,,,-1.82% (inactive),,-1.79% (inactive),-1.91% (inactive),2.61% (inactive),-10.1% (inactive),,-0.981% (inactive),inactive
OC1CCCCCCCCCCC1,inactive,inactive,-19.4% (inactive),17.8,inactive,,10.2,inactive,inactive,-1.99,-4.46% (inactive),,0.918% (inactive),1.93% (inactive),-2.43% (inactive),3.88% (inactive),-8% (inactive),inactive,-3.86% (inactive),inactive
O=C(O)C(c1ccc(Cl)cc1)c1ccc(Cl)cc1,inactive,inactive,,-10.8,,,,,inactive,-10.2,,-8.17% (inactive),0.121% (inactive),-0.789% (inactive),3.51% (inactive),,0.137% (inactive),inactive,-4.74% (inactive),inactive
c1ccc(OCCOc2ccccc2)cc1,inactive,inactive,-7.01% (inactive),9.85,inactive,,,,inactive,-12.8,-10.1% (inactive),5.59% (inactive),-1.28% (inactive),8.39% (inactive),0.31% (inactive),-8.94% (inactive),-4.78% (inactive),,,
C=CC(=O)OCC[N+](C)(C)C,inactive,inactive,,35.3,inactive,inactive,1.33,inactive,inactive,1.52,1.59% (inactive),-9.01% (inactive),,0.372% (inactive),-0.129% (inactive),1.86% (inactive),-5.74% (inactive),inactive,-0.896% (inactive),
C[Si]1(C)O[Si](C)(C)O[Si](C)(C)O[Si](C)(C)O[Si](C)(C)O1,inactive,inactive,5.87% (inactive),5.15,inactive,,-18.1,inactive,inactive,-10.4,2.84% (inactive),,-6.08% (inactive),0.106% (inactive),-3.04% (inactive),-13.9% (inactive),-11.9% (inactive),inactive,-3.44% (inactive),inactive
O=S(=O)(O)c1ccc(N=Nc2c(O)ccc3cc(S(=O)(=O)O)ccc23)cc1,inactive,inactive,,-5.34,,,-4.64,inactive,inactive,-15.1,-6.14% (inactive),-13.9% (inactive),-0.945% (inactive),-1.77% (inactive),-7.14% (inactive),-22.3% (inactive),-13.8% (inactive),inactive,-7.92% (inactive),inactive
O=[N+]([O-])C(CO)(CO)CO,inactive,inactive,,26.9,inactive,,-11.5,inactive,inactive,-5.31,4.16% (inactive),,0.34% (inactive),-1.19% (inactive),-3.92% (inactive),-10% (inactive),-13.7% (inactive),inactive,0.128% (inactive),inactive
CCCCOCCOCCOC(C)=O,inactive,inactive,-1.04% (inactive),11.1,inactive,inactive,-16.2,inactive,inactive,,,-10.2% (inactive),-2.2% (inactive),-2.27% (inactive),-0.313% (inactive),-1.74% (inactive),5.77% (inactive),inactive,-2.22% (inactive),inactive
CCCCOCCOCCOCCO,inactive,inactive,,-4.48,inactive,inactive,-9.78,inactive,inactive,1.39,,-0.828% (inactive),-0.915% (inactive),1.2% (inactive),-1.01% (inactive),5.3% (inactive),-2.85% (inactive),,2.44% (inactive),inactive

# — PubChem BioAssay (NCATS)
